Here are results for one sequence from article PMC7862700, “An all-to-all approach to the identification of sequence-specific readers for epigenetic DNA modifications on cytosine”.

Holding throughout (assay): DAPPL (digital affinity profiling via proximity ligation, sequencing); 10 mM Tris-HCl pH 7.5, 50 mM NaCl, 1 mM DTT, 4% glycerol, room temperature, 30 min; GST-TFs on glutathione beads, 16-mer random dsDNA library, 0.1% formaldehyde crosslink after washing; high values mean tight binding
Experiment [1] concerns the target T1, FEV (Homo sapiens, UniProt Q99581 1-238).
T1 sequence: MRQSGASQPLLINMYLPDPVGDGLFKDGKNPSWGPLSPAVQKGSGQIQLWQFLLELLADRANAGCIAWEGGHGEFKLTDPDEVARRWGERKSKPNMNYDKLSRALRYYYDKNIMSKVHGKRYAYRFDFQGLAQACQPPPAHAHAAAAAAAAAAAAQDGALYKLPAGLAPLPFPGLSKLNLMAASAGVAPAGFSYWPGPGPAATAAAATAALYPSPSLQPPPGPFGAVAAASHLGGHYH
The settings on record: protein: recombinant; tags: N-terminal GST; dsDNA, one strand shown. In outline: (§1)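 Binding signal is each hexamer's read frequency for a factor divided by its frequency in the tag-only sample. The factors were GST-fused human transcription factors from yeast, captured on glutathione beads, DNA-barcoded and pooled with that sample. Pools were incubated with 200 nmole of a random double-stranded 16-mer DNA library in Tris/NaCl/DTT/glycerol buffer at room temperature for 30 min, then washed, crosslinked with 0.1% formaldehyde, proximity-ligated with BsaI/T4 ligase (1 h, 37 °C), PCR-amplified and sequenced on an Illumina NextSeq500.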

The target of experiment [2] is ETV5 (Homo sapiens, UniProt P41161 1-510). The settings on record: protein: recombinant; tags: N-terminal GST; dsDNA, one strand shown. In outline:
as §1

Experiment [3] concerns the target HSF1 (Homo sapiens, UniProt Q00613 1-529). The settings on record: protein: recombinant; tags: N-terminal GST; chain copies: 3; dsDNA, one strand shown. The procedure, abridged:
as §1

Experiment [4] concerns the target T2, SPIC (Homo sapiens, UniProt Q8N5J4 1-248).
T2 sequence: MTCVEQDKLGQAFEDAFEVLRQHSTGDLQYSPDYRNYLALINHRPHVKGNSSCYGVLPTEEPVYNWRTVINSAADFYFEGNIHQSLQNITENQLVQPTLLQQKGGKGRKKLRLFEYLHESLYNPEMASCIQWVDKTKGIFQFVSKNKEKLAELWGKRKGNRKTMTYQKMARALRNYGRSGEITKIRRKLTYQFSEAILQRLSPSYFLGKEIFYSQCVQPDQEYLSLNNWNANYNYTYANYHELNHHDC
The settings on record: protein: recombinant; tags: N-terminal GST; dsDNA, one strand shown. In outline:
as §1

Experiment [5] addresses ELF4 (Homo sapiens, UniProt Q99607 1-663). The settings on record: protein: recombinant; tags: N-terminal GST; dsDNA, one strand shown. The procedure, abridged:
as §1

Experiment [6] has as its target T3, ELK4 (Homo sapiens, UniProt P28324-2 1-405).
T3 sequence: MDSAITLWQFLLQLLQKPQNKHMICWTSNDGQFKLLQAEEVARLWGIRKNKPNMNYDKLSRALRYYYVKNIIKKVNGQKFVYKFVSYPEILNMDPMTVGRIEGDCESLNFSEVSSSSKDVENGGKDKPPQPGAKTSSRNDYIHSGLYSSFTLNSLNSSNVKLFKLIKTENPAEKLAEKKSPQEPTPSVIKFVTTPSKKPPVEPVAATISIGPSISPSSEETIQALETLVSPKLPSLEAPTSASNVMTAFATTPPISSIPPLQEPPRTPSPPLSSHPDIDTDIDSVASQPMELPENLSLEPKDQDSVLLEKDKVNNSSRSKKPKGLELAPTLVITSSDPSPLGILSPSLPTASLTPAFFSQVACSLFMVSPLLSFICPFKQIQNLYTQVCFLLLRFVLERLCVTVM
The settings on record: protein: recombinant; tags: N-terminal GST; dsDNA, one strand shown. In outline: as §1

Experiment [7] concerns the target T4, ETV2 (Homo sapiens, UniProt O00321 1-342).
T4 sequence: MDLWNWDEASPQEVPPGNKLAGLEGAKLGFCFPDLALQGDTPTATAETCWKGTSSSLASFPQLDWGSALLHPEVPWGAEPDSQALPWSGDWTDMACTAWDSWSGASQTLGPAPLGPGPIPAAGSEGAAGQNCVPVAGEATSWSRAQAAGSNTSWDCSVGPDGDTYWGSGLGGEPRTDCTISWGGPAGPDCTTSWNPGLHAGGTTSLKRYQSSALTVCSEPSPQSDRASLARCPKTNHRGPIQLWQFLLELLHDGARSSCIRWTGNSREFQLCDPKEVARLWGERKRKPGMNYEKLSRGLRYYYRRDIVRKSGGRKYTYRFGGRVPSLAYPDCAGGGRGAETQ
The settings on record: protein: recombinant; tags: N-terminal GST; dsDNA, one strand shown. In outline: as §1

The target in experiment [8] is T5, ELF3 (Homo sapiens, UniProt P78545 1-371).
T5 sequence: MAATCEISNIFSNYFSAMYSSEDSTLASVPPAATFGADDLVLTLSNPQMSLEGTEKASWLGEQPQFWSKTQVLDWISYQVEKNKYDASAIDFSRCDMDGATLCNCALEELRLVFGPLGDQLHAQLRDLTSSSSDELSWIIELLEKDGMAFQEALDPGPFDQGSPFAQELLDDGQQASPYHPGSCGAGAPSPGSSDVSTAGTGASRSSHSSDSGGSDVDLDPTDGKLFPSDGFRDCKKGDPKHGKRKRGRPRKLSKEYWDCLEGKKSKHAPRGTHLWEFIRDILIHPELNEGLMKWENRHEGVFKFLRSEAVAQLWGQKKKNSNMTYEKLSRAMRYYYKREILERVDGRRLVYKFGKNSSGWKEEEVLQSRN
The settings on record: protein: recombinant; tags: N-terminal GST; dsDNA, one strand shown. In outline: as §1

For experiment [9], the target named is CRX (Homo sapiens, UniProt O43186 1-299). The settings on record: protein: recombinant; tags: N-terminal GST; dsDNA, one strand shown. In outline: as §1
Experiment [10] deals with ETV1 (Homo sapiens, UniProt P50549 1-477). The settings on record: protein: recombinant; tags: N-terminal GST; dsDNA, one strand shown. The procedure, abridged: as §1
Experiment [11] has as its target T6, ERF (Homo sapiens, UniProt P50548 1-548).
T6 sequence: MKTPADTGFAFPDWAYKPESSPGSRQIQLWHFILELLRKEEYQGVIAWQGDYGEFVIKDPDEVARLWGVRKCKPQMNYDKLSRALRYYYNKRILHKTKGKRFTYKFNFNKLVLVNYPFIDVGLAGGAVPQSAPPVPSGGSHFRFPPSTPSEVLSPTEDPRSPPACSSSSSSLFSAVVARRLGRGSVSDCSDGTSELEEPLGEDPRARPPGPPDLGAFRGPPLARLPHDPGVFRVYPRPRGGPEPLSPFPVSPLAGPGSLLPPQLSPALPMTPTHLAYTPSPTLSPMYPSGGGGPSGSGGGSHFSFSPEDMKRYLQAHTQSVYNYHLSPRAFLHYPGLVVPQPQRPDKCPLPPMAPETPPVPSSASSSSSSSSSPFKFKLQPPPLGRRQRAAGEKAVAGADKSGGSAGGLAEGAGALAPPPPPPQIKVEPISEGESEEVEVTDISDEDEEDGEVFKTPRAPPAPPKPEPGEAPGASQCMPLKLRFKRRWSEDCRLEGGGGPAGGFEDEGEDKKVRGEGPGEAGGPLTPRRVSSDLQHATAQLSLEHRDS
The settings on record: protein: recombinant; tags: N-terminal GST; dsDNA, one strand shown. The procedure, abridged:
as §1

For experiment [12], the target named is T7, ETV3L (Homo sapiens, UniProt Q6ZN32 1-361).
T7 sequence: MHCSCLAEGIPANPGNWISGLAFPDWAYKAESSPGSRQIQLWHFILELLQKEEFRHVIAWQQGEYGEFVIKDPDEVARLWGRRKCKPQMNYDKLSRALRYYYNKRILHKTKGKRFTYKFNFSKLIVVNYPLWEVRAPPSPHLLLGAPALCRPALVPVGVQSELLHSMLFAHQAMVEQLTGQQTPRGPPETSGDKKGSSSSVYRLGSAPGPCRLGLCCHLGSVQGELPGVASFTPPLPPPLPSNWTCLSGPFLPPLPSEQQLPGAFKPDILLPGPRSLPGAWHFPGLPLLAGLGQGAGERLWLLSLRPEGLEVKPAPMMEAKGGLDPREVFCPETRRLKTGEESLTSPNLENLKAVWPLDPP
The settings on record: protein: recombinant; tags: N-terminal GST; dsDNA, one strand shown. The procedure, abridged: as §1

In experiment [13] the target is T8, ETS2 (Homo sapiens, UniProt P15036 1-469).
T8 sequence: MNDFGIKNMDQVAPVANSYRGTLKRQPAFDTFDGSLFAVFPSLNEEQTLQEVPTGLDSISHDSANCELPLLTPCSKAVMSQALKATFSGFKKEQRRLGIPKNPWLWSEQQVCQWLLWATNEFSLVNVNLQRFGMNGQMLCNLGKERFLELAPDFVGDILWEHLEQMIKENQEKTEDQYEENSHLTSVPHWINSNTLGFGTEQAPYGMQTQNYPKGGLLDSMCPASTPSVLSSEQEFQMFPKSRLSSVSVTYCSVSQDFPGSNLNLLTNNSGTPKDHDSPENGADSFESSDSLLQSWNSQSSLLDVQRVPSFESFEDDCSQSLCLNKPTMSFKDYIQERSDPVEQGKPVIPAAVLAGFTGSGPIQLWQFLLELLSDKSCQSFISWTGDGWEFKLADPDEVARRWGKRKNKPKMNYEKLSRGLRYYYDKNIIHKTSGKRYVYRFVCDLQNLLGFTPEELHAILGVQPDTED
The settings on record: protein: recombinant; tags: N-terminal GST; dsDNA, one strand shown. The procedure, abridged:
as §1

For experiment [14], the target named is T9, SPDEF (Homo sapiens, UniProt O95238 1-335).
T9 sequence: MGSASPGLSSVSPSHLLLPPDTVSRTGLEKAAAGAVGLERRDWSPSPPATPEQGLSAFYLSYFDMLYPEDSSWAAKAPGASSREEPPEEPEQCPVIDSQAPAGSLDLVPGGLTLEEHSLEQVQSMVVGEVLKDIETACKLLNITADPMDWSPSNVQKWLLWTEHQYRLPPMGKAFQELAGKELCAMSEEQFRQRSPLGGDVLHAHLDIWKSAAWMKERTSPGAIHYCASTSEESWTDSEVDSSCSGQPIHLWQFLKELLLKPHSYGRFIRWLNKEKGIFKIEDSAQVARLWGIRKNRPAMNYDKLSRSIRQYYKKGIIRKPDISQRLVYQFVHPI
The settings on record: protein: recombinant; tags: N-terminal GST; dsDNA, one strand shown. The procedure, abridged:
as §1

Experiment [15] has as its target T10, ETV7 (Homo sapiens, UniProt Q9Y603 1-341).
T10 sequence: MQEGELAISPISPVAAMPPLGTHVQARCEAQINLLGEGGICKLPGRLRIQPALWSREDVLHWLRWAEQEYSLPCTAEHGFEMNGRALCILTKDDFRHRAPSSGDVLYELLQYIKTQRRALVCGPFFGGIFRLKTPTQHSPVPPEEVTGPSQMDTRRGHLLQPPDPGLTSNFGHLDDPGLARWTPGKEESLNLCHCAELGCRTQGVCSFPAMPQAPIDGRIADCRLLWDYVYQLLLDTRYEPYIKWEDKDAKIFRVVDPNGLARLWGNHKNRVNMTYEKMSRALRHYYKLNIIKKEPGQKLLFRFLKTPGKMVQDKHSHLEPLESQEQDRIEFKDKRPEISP
The settings on record: protein: recombinant; tags: N-terminal GST; dsDNA, one strand shown. In outline: as §1

Experiment [16] has as its target T11, ELF5 (Homo sapiens, UniProt Q9UKW6-2 1-255).
T11 sequence: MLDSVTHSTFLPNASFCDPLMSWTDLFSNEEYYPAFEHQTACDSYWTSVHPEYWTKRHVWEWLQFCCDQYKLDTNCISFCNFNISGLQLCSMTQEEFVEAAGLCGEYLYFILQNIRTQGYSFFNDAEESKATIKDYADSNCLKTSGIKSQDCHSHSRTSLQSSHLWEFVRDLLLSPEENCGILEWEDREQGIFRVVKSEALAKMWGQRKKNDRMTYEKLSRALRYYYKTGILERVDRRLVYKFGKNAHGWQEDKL
The settings on record: protein: recombinant; tags: N-terminal GST; dsDNA, one strand shown. The procedure, abridged: as §1

The target of experiment [17] is T12, ETV3 (Homo sapiens, UniProt P41162-2 1-143).
T12 sequence: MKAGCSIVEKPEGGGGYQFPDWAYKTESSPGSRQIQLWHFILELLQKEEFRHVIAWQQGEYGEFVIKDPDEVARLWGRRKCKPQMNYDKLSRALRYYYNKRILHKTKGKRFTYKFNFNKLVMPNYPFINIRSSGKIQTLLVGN
The settings on record: protein: recombinant; tags: N-terminal GST; dsDNA, one strand shown. In outline:
as §1

Experiment [18] concerns the target ETV6 (Homo sapiens, UniProt P41212 1-452). The settings on record: protein: recombinant; tags: N-terminal GST; dsDNA, one strand shown. In outline:
as §1

Chain of ETV5 (P41161 whole entry): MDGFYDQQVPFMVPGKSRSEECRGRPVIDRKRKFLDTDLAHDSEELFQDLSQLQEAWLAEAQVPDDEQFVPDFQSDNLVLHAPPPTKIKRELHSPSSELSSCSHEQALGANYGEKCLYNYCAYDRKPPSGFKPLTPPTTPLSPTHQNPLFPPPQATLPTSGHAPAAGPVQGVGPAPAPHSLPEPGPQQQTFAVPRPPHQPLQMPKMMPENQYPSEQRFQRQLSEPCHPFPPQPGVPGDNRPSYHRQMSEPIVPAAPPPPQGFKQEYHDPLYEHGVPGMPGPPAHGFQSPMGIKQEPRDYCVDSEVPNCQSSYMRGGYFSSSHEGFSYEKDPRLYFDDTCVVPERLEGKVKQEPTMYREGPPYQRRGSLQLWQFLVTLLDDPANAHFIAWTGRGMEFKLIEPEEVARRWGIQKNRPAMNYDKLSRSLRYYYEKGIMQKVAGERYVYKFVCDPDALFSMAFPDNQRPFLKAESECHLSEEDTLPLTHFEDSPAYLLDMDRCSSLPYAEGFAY
Chain of CRX (O43186 whole entry): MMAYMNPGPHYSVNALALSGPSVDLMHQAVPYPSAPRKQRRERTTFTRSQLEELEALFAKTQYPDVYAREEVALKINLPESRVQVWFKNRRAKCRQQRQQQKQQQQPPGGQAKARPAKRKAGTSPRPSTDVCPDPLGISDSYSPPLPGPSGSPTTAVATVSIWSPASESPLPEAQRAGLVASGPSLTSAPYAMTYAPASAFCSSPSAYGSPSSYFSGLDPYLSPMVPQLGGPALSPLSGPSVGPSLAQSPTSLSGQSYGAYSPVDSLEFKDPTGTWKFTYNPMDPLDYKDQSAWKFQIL
Chain of ETV1 (P50549 whole entry): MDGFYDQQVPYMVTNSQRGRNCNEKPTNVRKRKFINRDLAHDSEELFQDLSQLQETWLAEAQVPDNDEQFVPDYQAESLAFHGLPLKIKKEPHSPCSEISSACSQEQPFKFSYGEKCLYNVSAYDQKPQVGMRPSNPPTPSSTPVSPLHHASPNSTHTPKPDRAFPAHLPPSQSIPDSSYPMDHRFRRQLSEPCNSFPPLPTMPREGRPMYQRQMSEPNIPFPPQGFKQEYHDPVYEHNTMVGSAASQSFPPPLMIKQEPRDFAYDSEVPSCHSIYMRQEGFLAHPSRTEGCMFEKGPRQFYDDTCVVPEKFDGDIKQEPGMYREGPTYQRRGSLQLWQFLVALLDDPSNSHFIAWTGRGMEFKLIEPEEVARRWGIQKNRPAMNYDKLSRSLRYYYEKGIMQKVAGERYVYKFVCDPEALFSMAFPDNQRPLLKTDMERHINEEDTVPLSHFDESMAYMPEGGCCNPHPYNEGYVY
Chain of ETV6 (P41212 whole entry): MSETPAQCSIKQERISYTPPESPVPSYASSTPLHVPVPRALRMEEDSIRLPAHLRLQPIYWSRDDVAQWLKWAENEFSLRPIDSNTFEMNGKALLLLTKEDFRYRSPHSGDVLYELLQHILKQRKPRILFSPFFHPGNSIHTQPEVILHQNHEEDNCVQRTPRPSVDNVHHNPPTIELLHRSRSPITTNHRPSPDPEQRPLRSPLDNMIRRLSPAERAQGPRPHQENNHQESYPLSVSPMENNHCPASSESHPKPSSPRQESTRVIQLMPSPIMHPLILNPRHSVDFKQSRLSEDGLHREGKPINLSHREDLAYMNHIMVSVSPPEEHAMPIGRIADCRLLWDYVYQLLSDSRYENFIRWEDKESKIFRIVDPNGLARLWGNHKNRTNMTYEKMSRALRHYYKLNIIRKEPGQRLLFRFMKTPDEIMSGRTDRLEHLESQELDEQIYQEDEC
Chain of HSF1 (Q00613 whole entry): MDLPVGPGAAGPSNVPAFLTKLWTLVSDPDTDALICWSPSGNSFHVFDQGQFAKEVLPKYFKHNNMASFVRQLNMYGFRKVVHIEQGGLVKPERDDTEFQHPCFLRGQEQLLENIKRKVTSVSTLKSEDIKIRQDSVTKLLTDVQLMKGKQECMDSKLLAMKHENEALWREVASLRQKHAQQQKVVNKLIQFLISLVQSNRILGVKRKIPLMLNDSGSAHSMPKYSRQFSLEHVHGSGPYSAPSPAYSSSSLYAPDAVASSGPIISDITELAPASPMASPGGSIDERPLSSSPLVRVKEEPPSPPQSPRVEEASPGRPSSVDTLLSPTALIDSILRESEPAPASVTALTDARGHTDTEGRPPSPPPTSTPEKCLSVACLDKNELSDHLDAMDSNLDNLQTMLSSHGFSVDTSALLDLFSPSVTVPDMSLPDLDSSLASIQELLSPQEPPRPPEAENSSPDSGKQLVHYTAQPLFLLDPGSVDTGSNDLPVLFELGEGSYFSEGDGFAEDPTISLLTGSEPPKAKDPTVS
Chain of ELF4 (Q99607 whole entry): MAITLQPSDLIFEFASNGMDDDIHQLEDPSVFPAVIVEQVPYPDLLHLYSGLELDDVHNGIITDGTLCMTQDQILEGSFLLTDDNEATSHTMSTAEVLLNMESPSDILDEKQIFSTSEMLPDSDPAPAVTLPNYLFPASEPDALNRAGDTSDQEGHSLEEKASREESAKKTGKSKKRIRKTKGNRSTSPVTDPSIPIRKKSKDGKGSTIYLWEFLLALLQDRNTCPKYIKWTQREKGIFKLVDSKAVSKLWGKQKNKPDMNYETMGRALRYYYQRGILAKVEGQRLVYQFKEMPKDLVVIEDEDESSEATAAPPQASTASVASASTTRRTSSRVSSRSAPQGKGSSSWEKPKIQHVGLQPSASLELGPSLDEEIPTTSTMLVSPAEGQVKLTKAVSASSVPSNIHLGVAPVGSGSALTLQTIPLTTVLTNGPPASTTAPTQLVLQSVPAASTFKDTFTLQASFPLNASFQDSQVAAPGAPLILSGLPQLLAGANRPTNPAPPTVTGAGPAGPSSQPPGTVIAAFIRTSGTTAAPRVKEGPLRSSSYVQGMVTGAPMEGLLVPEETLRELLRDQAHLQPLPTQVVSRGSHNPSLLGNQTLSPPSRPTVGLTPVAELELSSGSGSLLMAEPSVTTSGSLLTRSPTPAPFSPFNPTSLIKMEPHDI

With ATTCTC, the binding signal was 1.32 fold enrichment (6-mer frequency, TF over GST control) in [1]; 1.31 fold enrichment (6-mer frequency, TF over GST control) in experiment [2]; 2.42 fold enrichment (6-mer frequency, TF over GST control) in experiment [3]; 1.15 fold enrichment (6-mer frequency, TF over GST control) in experiment [4]; 1.35 fold enrichment (6-mer frequency, TF over GST control) in experiment [5]; 1.25 fold enrichment (6-mer frequency, TF over GST control) in [6]. Besides, the binding signal is 1.36 fold enrichment (6-mer frequency, TF over GST control) in [7]; 1.2 fold enrichment (6-mer frequency, TF over GST control) in [8]; 1.69 fold enrichment (6-mer frequency, TF over GST control) in experiment [9]; 1.23 fold enrichment (6-mer frequency, TF over GST control) in [10]; 1.22 fold enrichment (6-mer frequency, TF over GST control) in experiment [11]; 1.31 fold enrichment (6-mer frequency, TF over GST control) in experiment [12]. Moreover, the binding signal is 1.19 fold enrichment (6-mer frequency, TF over GST control) in [13]; 1.19 fold enrichment (6-mer frequency, TF over GST control) in experiment [14]; 1.23 fold enrichment (6-mer frequency, TF over GST control) in experiment [15]; 1.26 fold enrichment (6-mer frequency, TF over GST control) in experiment [16]; 1.17 fold enrichment (6-mer frequency, TF over GST control) in [17]; 1.23 fold enrichment (6-mer frequency, TF over GST control) in experiment [18].
